Experimental data published in PubChem BioAssay (Tox21).
Records with an inconclusive call do not appear. Where a call stands in place of a potency, no number is given. The source made the active and inactive calls. Unless noted, calls come from the whole dose curve; as a rule, active = well fitted cell-killing curve with a large enough effect in the repeat runs; inconclusive = weak or mixed curves, or effect the other way; inactive = no such curve, though single readings can be large or run the other way.

Target: Bile acid receptor (Homo sapiens) (UniProt Q96RI1)
Test: qHTS assay to identify small molecule antagonists of the farnesoid-X-receptor (FXR) signaling pathway (AID 743217; active = well fitted inhibition curve with a large enough effect in the signal ratio in the repeat runs, not every such curve was filed as active; the % refers to the signal ratio)
Details: HEK293T FXR-UAS-bla, beta-lactamase ratio, CDCA-stimulated, 16 h; series mostly up to 62.6 µM
How it was run: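 FRET fluorescence after 2 h room-temperature LiveBLAzer loading gives the readout. Prior step: FXR-bla HEK 293T cells, seeded and incubated 5 h, received test compounds plus 50 uM final CDCA for 16 h at 37 °C.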

Bile acid receptor (Homo sapiens), sequence (Q96RI1 whole entry, looked up): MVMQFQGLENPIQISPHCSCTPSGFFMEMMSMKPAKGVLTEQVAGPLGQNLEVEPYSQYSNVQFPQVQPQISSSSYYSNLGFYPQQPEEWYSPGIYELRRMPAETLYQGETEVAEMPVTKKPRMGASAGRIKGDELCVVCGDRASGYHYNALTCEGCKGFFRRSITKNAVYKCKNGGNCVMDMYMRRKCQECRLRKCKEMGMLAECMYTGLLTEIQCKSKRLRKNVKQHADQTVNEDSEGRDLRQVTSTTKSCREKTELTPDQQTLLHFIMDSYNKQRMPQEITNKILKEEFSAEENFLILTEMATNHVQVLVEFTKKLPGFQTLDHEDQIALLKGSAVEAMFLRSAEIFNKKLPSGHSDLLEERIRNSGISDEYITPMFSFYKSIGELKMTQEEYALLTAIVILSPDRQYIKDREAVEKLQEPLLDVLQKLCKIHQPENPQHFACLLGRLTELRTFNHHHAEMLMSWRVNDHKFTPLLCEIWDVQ

Compound	Potency
COc1cccc(-c2ccc(/C=C\CN3CCCCCC3)cc2Cl)c1	inactive
CC(C)c1ccc2sc3ccccc3c(=O)c2c1	inactive
CCSCC	inactive

Test system: not listed separately
Test: qHTS assay to identify small molecule agonists of the farnesoid-X-receptor (FXR) signaling pathway - cell viability counter screen (AID 743218); note: nearly all actives have a fitted effect of over 45% in size; note: potency is the fitted concentration of half-maximal effect
Details: FXR-bla HEK293T viability, CellTiter-Glo luminescence, 16 h; series mostly up to 62.6 µM
How it was run: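 Readout: CellTiter-Glo luminescence, 30 min RT, multiplexed after the FXR-bla FRET reading. HEK 293T FXR-UAS-bla cells received compound 5 h post-plating and were incubated 16 h at 37 C.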

Compound	Potency
O=C(CCCCCCCCc1cccnc1)N1CCC(C=C(c2ccccc2)c2ccccc2)CC1	24.5 µM (active)
CN(C[C@@H](CC[N+]12CCC(C3CCCCC3)(CC1)CC2)c1ccc(Cl)c(Cl)c1)C(=O)c1cc(C(F)(F)F)cc(C(F)(F)F)c1	54.9 µM (active)
CC(Cc1ccc(O)c(O)c1)C(C)Cc1ccc(O)c(O)c1 (centres undefined)	inactive
Cc1cc(Br)ccc1NC(=O)CCl	24.5 µM (active)
S=C1NC=NC2N=CNC12 (centres undefined)	11 µM (active)
CCCCCN=C(N)N/N=C/c1c[nH]c2ccc(OC)cc12	13.3 µM (active)
CN1CC[C@H](c2c(O)cc(O)c3c(=O)cc(-c4ccccc4Cl)oc23)[C@H](O)C1	inactive
CC(C)c1ccc2sc3ccccc3c(=O)c2c1	inactive
O=C(CCN1CCC(c2ccccc2)C1)c1ccc2c(c1)OCCO2 (centres undefined)	inactive
O=C(Nc1ccccc1)c1cc(Cl)ccc1O	38.9 µM (active)
O=[N+]([O-])c1ccc(O)c2ncccc12	inactive
CN(C)CCOc1ccc(/C(=C(/CCCl)c2ccccc2)c2ccccc2)cc1	20.5 µM (active)
NCc1cccc(C2CCN(C(=O)c3ccc(C#Cc4ccccc4F)o3)CC2)c1	34.7 µM (active)
Cc1cc(F)ccc1-c1cc(N2CC[C@@H](O)[C@H]2CO)ncc1N(C)C(=O)C(C)(C)c1cc(C(F)(F)F)cc(C(F)(F)F)c1	13.6 µM (active)
C=C1C(CCl)(CCl)C2(Cl)C(Cl)C(Cl)C1(Cl)C2(Cl)Cl (centres undefined)	48.4 µM (active)
CN1CCN(CCCN2c3ccccc3Sc3ccc(C(F)(F)F)cc32)CC1	26.6 µM (active)
COc1cc(/C=C/C(=O)CC(=O)/C=C/c2ccc(O)c(OC)c2)ccc1O	24.7 µM (active)
CCSCC	inactive

Target: Bile acid receptor (Homo sapiens) (UniProt Q96RI1)
Test: qHTS assay to identify small molecule agonists of the farnesoid-X-receptor (FXR) signaling pathway (AID 743220; active = well fitted activation curve with a large enough effect in the signal ratio in the repeat runs, not every such curve was filed as active; the % refers to the signal ratio)
Details: HEK293T FXR-UAS-bla, beta-lactamase FRET ratio, 16 h; series mostly up to 62.6 µM
How it was run: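 FXR-UAS-bla HEK 293T cells carrying a UAS-driven beta-lactamase reporter were plated for 5 h at 37C/5% CO2, then exposed to DMSO-dissolved Tox21 10K compounds for 16 h at 37C. A LiveBLAzer B/G FRET substrate was loaded for 2 h at room temperature before fluorescence reading.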

Compound	outcome
COc1cccc(-c2ccc(/C=C\CN3CCCCCC3)cc2Cl)c1	inactive
CC(Cc1ccc(O)c(O)c1)C(C)Cc1ccc(O)c(O)c1 (centres undefined)	inactive
CCCCC/C=C\C=C\C(=O)OCC	inactive
S=C1NC=NC2N=CNC12 (centres undefined)	inactive
O=C(Nc1ccccc1)c1cc(Cl)ccc1O	inactive
C[C@H]1O[C@@H](O[C@H]2CC[C@@]3(C)[C@H](CC[C@@H]4[C@@H]3C[C@@H](O)[C@]3(C)[C@@H](C5=CC(=O)OC5)CC[C@]43O)C2)C[C@H](O)[C@@H]1O[C@H]1C[C@H](O)[C@H](O[C@H]2C[C@H](O)[C@H](O[C@@H]3O[C@H](CO)[C@@H](O)[C@H](O)[C@H]3O)[C@@H](C)O2)[C@@H](C)O1	inactive
O=[N+]([O-])c1ccc(O)c2ncccc12	inactive
NCc1cccc(C2CCN(C(=O)c3ccc(C#Cc4ccccc4F)o3)CC2)c1	inactive
CN1CCN(CCCN2c3ccccc3Sc3ccc(C(F)(F)F)cc32)CC1	inactive

Test system: not listed separately
Test: qHTS assay to identify small molecule antagonists of the farnesoid-X-receptor (FXR) signaling pathway - cell viability counter screen (AID 743221; active = well fitted cell-killing curve with a large enough effect in the repeat runs, not every such curve was filed as active; note: nearly all actives have a fitted effect of over 50% in size; note: potency is the fitted concentration of half-maximal effect)
Details: FXR-bla HEK293T viability, CellTiter-Glo luminescence, 16 h; series mostly up to 62.6 µM
How it was run: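 Quantitative HTS of the Tox21 10K library run in parallel with the beta-lactamase reporter read. HEK 293T cells carrying a UAS-driven bla reporter got compound and 50 uM CDCA (final) for 16 h; ATP-based luminescence followed.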

Compound	Potency
O=C(CCCCCCCCc1cccnc1)N1CCC(C=C(c2ccccc2)c2ccccc2)CC1	inactive
CN(C[C@@H](CC[N+]12CCC(C3CCCCC3)(CC1)CC2)c1ccc(Cl)c(Cl)c1)C(=O)c1cc(C(F)(F)F)cc(C(F)(F)F)c1	27.5 µM (active)
CC(Cc1ccc(O)c(O)c1)C(C)Cc1ccc(O)c(O)c1 (centres undefined)	inactive
Cc1cc(Br)ccc1NC(=O)CCl	19.5 µM (active)
CCCCCN=C(N)N/N=C/c1c[nH]c2ccc(OC)cc12	29.8 µM (active)
O=C1OC(=O)c2cc(-c3ccc4c(c3)C(=O)OC4=O)ccc21	inactive
CN1CC[C@H](c2c(O)cc(O)c3c(=O)cc(-c4ccccc4Cl)oc23)[C@H](O)C1	inactive
C=CCc1cc(S(=O)(=O)c2ccc(O)c(CC=C)c2)ccc1O	inactive
CC(C)c1ccc2sc3ccccc3c(=O)c2c1	inactive
O=C(CCN1CCC(c2ccccc2)C1)c1ccc2c(c1)OCCO2 (centres undefined)	inactive
O=[N+]([O-])c1ccc(O)c2ncccc12	inactive
CN(C)CCOc1ccc(/C(=C(/CCCl)c2ccccc2)c2ccccc2)cc1	40.9 µM (active)
Cc1cc(F)ccc1-c1cc(N2CC[C@@H](O)[C@H]2CO)ncc1N(C)C(=O)C(C)(C)c1cc(C(F)(F)F)cc(C(F)(F)F)c1	15.3 µM (active)
CN1CCN(CCCN2c3ccccc3Sc3ccc(C(F)(F)F)cc32)CC1	26.6 µM (active)
COc1cc(/C=C/C(=O)CC(=O)/C=C/c2ccc(O)c(OC)c2)ccc1O	43.9 µM (active)
CCSCC	inactive
Cc1ccc2nc(-c3ccc(N)cc3)sc2c1S(=O)(=O)O	inactive

Target: Vitamin D3 receptor (Homo sapiens) (UniProt P11473)
Test: qHTS assay to identify small molecule agonists of the vitamin D receptor (VDR) signaling pathway (AID 743222; calls by dose curve)
Details: HEK293T VDR-UAS-bla, beta-lactamase FRET ratio, 16 h; series mostly up to 63.5 µM
How it was run: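 Following 4 h attachment at 37C, VDR-bla cells (2,000 per well) received DMSO-dissolved compounds or controls. After 16 h incubation, LiveBLAzer B/G FRET substrate was added and fluorescence read 2 h later at room temperature.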

Vitamin D3 receptor (Homo sapiens), sequence (P11473 whole entry, looked up): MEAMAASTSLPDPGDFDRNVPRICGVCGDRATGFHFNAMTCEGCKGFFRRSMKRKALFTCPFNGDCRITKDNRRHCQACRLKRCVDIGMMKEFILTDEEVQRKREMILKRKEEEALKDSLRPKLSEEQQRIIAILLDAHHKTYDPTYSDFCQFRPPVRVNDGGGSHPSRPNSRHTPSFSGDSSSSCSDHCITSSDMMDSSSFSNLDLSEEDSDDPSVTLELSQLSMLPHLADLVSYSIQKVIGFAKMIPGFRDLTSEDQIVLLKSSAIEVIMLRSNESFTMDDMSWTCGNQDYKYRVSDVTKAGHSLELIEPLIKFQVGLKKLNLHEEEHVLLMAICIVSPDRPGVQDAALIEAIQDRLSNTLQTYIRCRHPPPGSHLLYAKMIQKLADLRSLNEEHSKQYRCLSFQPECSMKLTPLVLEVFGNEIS

Compound	outcome
COc1cccc(-c2ccc(/C=C\CN3CCCCCC3)cc2Cl)c1	inactive
CC(Cc1ccc(O)c(O)c1)C(C)Cc1ccc(O)c(O)c1 (centres undefined)	inactive
CCCCC/C=C\C=C\C(=O)OCC	inactive
S=C1NC=NC2N=CNC12 (centres undefined)	inactive
O=C1OC(=O)c2cc(-c3ccc4c(c3)C(=O)OC4=O)ccc21	inactive
O=C(CCN1CCC(c2ccccc2)C1)c1ccc2c(c1)OCCO2 (centres undefined)	inactive
O=C(Nc1ccccc1)c1cc(Cl)ccc1O	inactive
